# PubChem BioAssay AID1159580 (chemical genetic matrix, 2015)
# Several values for one entry are separate records, joined by “and”; a condition that tells them apart may be missing. Identical values can stand only once. Out of some 5,500 compounds screened, about 2,000 (36%) were called active. Not shown: some 18% with an inconclusive outcome. Cut-off read from the data, not from the text of the source: active = normalized growth mostly below about 0.91 (no sharp cut-off); inconclusive = no clear call, values can overlap the other calls; inactive = mostly above about 0.92. The list shows a part of the results.
# Assay: chemical genetic growth profiling, strain panel (AID 1159580);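 note: tested at 20 µM; growth read once vehicle control cultures reached saturation at 30 °C; 1 = growth at the plate median or of vehicle wells; lower values mean less growth of the strain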
# Conditions: S. cerevisiae deletion strains, growth OD
smiles,measurement,setting,value
CC/C(=C(/CC)c1ccc(O)cc1)c1ccc(O)cc1,normalized growth,"locus YAL021C, strain ccr4, stronger effect = lower value",1.09 [resistant] (active)
same,normalized growth,"locus YAL026C, strain drs2, stronger effect = lower value",0.958 (inactive)
same,normalized growth,"locus YAL030W, strain snc1, stronger effect = lower value",1 (inactive)
same,normalized growth,"locus YBL061C, strain skt5, stronger effect = lower value",1 (inactive)
same,normalized growth,"locus YBR009C, strain hhf1, stronger effect = lower value",0.953 (inactive)
same,normalized growth,"locus YBR021W, strain FUR4, stronger effect = lower value",0.992 (inactive)
same,normalized growth,"locus YBR023C, strain chs3, stronger effect = lower value",0.984 (inactive)
same,normalized growth,"locus YBR171W, strain sec66, stronger effect = lower value",0.987 (inactive)
same,normalized growth,"locus YBR229C, strain ROT2, stronger effect = lower value",1 (inactive)
same,normalized growth,"locus YBR231C, strain swc5, stronger effect = lower value",1.03 (inactive)
same,normalized growth,"locus YBR279W, strain paf1, stronger effect = lower value",0.961 (inactive)
same,normalized growth,"locus YCL011C, strain gbp2, stronger effect = lower value",0.976 (inactive)
same,normalized growth,"locus YCL016C, strain dcc1, stronger effect = lower value",0.943 (inactive)
same,normalized growth,"locus YCL029C, strain bik1, stronger effect = lower value",0.962 (inactive)
same,normalized growth,"locus YCL061C, strain MRC1, stronger effect = lower value",1 (inactive)
same,normalized growth,"locus YCL069W, strain vba3, stronger effect = lower value",0.987 (inactive)
same,normalized growth,"locus YCR088W, strain abp1, stronger effect = lower value",1.02 (inactive)
same,normalized growth,"locus YDL005C, strain med2, stronger effect = lower value",1.01 (inactive)
same,normalized growth,"locus YDL035C, strain GPR1, stronger effect = lower value",0.867 (inactive)
same,normalized growth,"locus YDL040C, strain nat1, stronger effect = lower value",1.01 (inactive)
same,normalized growth,"locus YDL074C, strain BRE1, stronger effect = lower value",0.776 (active)
same,normalized growth,"locus YDL101C, strain DUN1, stronger effect = lower value",0.963 (inactive)
same,normalized growth,"locus YDL185W, strain tfp1, stronger effect = lower value",0.997 (inactive)
same,normalized growth,"locus YDL192W, strain arf1, stronger effect = lower value",0.991 (inactive)
same,normalized growth,"locus YDR001C, strain nth1, stronger effect = lower value",1.01 (inactive)
same,normalized growth,"locus YDR069C, strain doa4, stronger effect = lower value",1.02 (inactive)
same,normalized growth,"locus YDR101C, strain arx1, stronger effect = lower value",0.961 (inactive)
same,normalized growth,"locus YDR137W, strain rgp1, stronger effect = lower value",0.49 (active)
same,normalized growth,"locus YDR150W, strain NUM1, stronger effect = lower value",1.01 (inactive)
same,normalized growth,"locus YDR159W, strain sac3, stronger effect = lower value",0.905 (inactive)
same,normalized growth,"locus YDR162C, strain NBP2, stronger effect = lower value",0.754 (active)
same,normalized growth,"locus YDR195W, strain ref2",1.2 [resistant] (active)
same,normalized growth,"locus YDR297W, strain sur2, stronger effect = lower value",1 (inactive)
same,normalized growth,"locus YDR318W, strain mcm21, stronger effect = lower value",0.952 (inactive)
same,normalized growth,"locus YDR334W, strain swr1, stronger effect = lower value",1.04 (inactive)
same,normalized growth,"locus YDR335W, strain msn5, stronger effect = lower value",1.02 (inactive)
same,normalized growth,"locus YDR388W, stronger effect = lower value",0.991 (inactive)
same,normalized growth,"locus YDR392W, strain spt3, stronger effect = lower value",0.869 (inactive)
same,normalized growth,"locus YDR502C, strain sam2, stronger effect = lower value",0.955 (inactive)
same,normalized growth,"locus YEL003W, strain gim4, stronger effect = lower value",1 (inactive)
same,normalized growth,"locus YEL037C, strain rad23, stronger effect = lower value",1.01 (inactive)
same,normalized growth,"locus YEL061C, strain CIN8 (second series), stronger effect = lower value",1.03 (inactive)
same,normalized growth,"locus YEL061C, strain CIN8, stronger effect = lower value",0.999 (inactive)
same,normalized growth,"locus YER015W, strain faa2, stronger effect = lower value",0.945 (inactive)
same,normalized growth,"locus YER016W, strain bim1, stronger effect = lower value",0.958 (inactive)
same,normalized growth,"locus YER110C, stronger effect = lower value",1.03 (inactive)
same,normalized growth,"locus YER111C, strain swi4, stronger effect = lower value",1.05 (inactive)
same,normalized growth,"locus YER155C, strain BEM2 (second series), stronger effect = lower value",1.03 (inactive)
same,normalized growth,"locus YER155C, strain BEM2, stronger effect = lower value",0.979 (inactive)
same,normalized growth,"locus YER167W, strain BCK2, stronger effect = lower value",0.984 (inactive)
same,normalized growth,"locus YFR010W, strain ubp6, stronger effect = lower value",1.04 (inactive)
same,normalized growth,"locus YGL078C, strain dbp3, stronger effect = lower value",0.977 (inactive)
same,normalized growth,"locus YGL086W, strain mad1, stronger effect = lower value",0.955 (inactive)
same,normalized growth,"locus YGL167C, strain pmr1, stronger effect = lower value",0.995 (inactive)
same,normalized growth,"locus YGL173C, strain kem1, stronger effect = lower value",0.959 (inactive)
same,normalized growth,"locus YGL227W, strain vid30, stronger effect = lower value",1.03 (inactive)
same,normalized growth,"locus YGL240W, strain doc1, stronger effect = lower value",0.98 (inactive)
same,normalized growth,"locus YGL248W, strain PDE1, stronger effect = lower value",0.915 (inactive)
same,normalized growth,"locus YGL253W, strain hxk2, stronger effect = lower value",0.989 (inactive)
same,normalized growth,"locus YGR135W, strain pre9, stronger effect = lower value",0.962 (inactive)
same,normalized growth,"locus YGR252W, strain gcn5, stronger effect = lower value",0.921 (inactive)
same,normalized growth,"locus YHR013C, strain ard1, stronger effect = lower value",1.09 (inactive)
same,normalized growth,"locus YHR027C, strain rpn1, stronger effect = lower value",0.98 (inactive)
same,normalized growth,"locus YHR030C, strain SLT2, stronger effect = lower value",0.98 (inactive) and 0.958 (inactive)
same,normalized growth,"locus YHR079C, strain IRE1 (second series), stronger effect = lower value",1.01 (inactive)
same,normalized growth,"locus YHR079C, strain IRE1, stronger effect = lower value",0.96 (inactive)
same,normalized growth,"locus YHR094C, strain hxt1, stronger effect = lower value",1 (inactive)
same,normalized growth,"locus YHR129C, strain ARP1, stronger effect = lower value",0.976 (inactive)
same,normalized growth,"locus YHR142W, strain chs7, stronger effect = lower value",1.03 (inactive)
same,normalized growth,"locus YHR200W, strain rpn10, stronger effect = lower value",0.991 (inactive)
same,normalized growth,"locus YIL066C, strain RNR3, stronger effect = lower value",0.937 (inactive)
same,normalized growth,"locus YIL073C, strain SPO22, stronger effect = lower value",1.21 (inactive)
same,normalized growth,"locus YIL125W, strain kgd1, stronger effect = lower value",0.995 (inactive)
same,normalized growth,"locus YIR030C, strain dcg1, stronger effect = lower value",0.998 (inactive)
same,normalized growth,"locus YJL092W, strain hpr5, stronger effect = lower value",1 (inactive)
same,normalized growth,"locus YJL095W, strain BCK1 (second series), stronger effect = lower value",0.982 (inactive)
same,normalized growth,"locus YJL095W, strain BCK1, stronger effect = lower value",0.795 (active) and 0.97 (inactive)
same,normalized growth,"locus YJL115W, strain asf1, stronger effect = lower value",1.04 (inactive)
same,normalized growth,"locus YJL129C, strain trk1, stronger effect = lower value",0.94 (inactive)
same,normalized growth,"locus YJL134W, strain LCB3, stronger effect = lower value",1 (inactive)
same,normalized growth,"locus YJL154C, strain vps35, stronger effect = lower value",0.997 (inactive)
same,normalized growth,"locus YJL164C, strain tpk1, stronger effect = lower value",0.944 (inactive)
same,normalized growth,"locus YJL166W, strain qcr8, stronger effect = lower value",0.958 (inactive)
same,normalized growth,"locus YJL168C, strain set2, stronger effect = lower value",1 (inactive)
same,normalized growth,"locus YJL187C, strain SWE1 (second series), stronger effect = lower value",0.923 (inactive)
same,normalized growth,"locus YJR043C, strain POL32, stronger effect = lower value",0.952 (inactive)
same,normalized growth,"locus YJR066W, strain TOR1, stronger effect = lower value",0.938 (inactive)
same,normalized growth,"locus YJR075W, strain HOC1, stronger effect = lower value",0.959 (inactive)
